A selection: hits, their analogues and other compounds. The true share with any hit is near 3.4%.
PLC-gamma1 inh = PLC-gamma1 (human) inhibition, primary screen | P19174 | purified PLC-gamma1, fluorogenic substrate, fluorescence | inhibition, % at 12.2 µM | 370,000 tested, 0.84% active | AID 720700; in the data active = inhibition above about 9.5%
KLK7 zymogen act = activators of human kallikrein-7 zymogen | P49862 | purified proKLK7, EDANS-DABCYL substrate fluorescence; 100% is mature enzyme control, 0% vehicle | activation, % at 7 µM | 370,000 tested, 0.9% active | AID 652039;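 active = activation above the mean of all tested compounds plus 3 SD, computed per campaign excluding outliers beyond control limits, cut at about 13% in these data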
ADAM17 inh = ADAM17 inhibition, QFRET primary screen | recombinant ADAM17, EDANS/DABCYL FRET peptide cleavage | inhibition, % at 6.95 µM | 370,000 tested, 0.83% active | AID 720648;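 active = inhibition above the mean of compounds lying between control limits plus 3 SD, set per campaign, cut at about 8.5% in these data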;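 note: 0% = DMSO-only wells as the low control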
Target sequence (P78536 215-824 limits assumed): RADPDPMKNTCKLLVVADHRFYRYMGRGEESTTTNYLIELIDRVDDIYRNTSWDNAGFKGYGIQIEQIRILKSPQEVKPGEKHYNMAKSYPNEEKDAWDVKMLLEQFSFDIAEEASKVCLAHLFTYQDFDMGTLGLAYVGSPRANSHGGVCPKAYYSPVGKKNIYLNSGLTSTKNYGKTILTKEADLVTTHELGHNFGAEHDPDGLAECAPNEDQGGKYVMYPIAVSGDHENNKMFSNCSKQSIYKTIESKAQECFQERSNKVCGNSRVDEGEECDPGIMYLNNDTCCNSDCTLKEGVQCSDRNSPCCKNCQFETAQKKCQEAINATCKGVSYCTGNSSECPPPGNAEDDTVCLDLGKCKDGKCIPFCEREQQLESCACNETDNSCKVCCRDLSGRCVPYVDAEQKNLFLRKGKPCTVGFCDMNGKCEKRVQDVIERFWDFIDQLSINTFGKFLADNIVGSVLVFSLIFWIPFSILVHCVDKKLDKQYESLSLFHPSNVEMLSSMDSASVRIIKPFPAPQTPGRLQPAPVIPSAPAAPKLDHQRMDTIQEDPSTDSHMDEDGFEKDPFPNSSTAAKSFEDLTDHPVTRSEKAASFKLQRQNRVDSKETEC
HGIII-sPLA2 inh = Inhibits HGIII-sPLA2 liposome hydrolysis, primary screen; Q9NZ20; QFRET BODIPY PC-A2 liposome hydrolysis, fluorescence; inhibition, % at 12.2 µM; 370,000 tested, 0.56% active;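 active = inhibition above mean plus 3 SD of compounds lying within the high and low control bounds, cut at about 19% in these data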;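 note: 0% = median of test compound wells and 100% = no enzyme DMSO wells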
ADAM10 inh = inhibits human ADAM10; O14672; recombinant ADAM10, EDANS/DABCYL FRET peptide cleavage, 3 h; 370,000 tested, 0.62% active; inhibition, % at 7 µM;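 active = inhibition above a per-campaign cutoff equal to the mean of compounds falling between control-based bounds plus 3 SD, cut at about 20% in these data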;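 note: 0% = DMSO wells while the 100% control is not disclosed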
PLCb3 inh = inhibitors of human phospholipase C beta3; Q01970; Purified PLC-beta3, fluorogenic substrate, fluorescence; inhibition, % at 12.2 µM; 370,000 tested, 0.18% active; AID 720704; in the data active = inhibition above about 11%;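 note: 0% = median of compound wells on plate and 100% = full blocker control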
KLK7 act conf = confirmation of human kallikrein-7 zymogen activators; shares compounds with KLK7 zymogen act; purified proKLK7, EDANS-DABCYL substrate fluorescence; scaled: vehicle 0, mature enzyme 100; activation, % at 7 µM; 3,200 tested, 68% active;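 active = activation, as change over the incubation, above the mean of all tested compounds plus 3 SD, cut at about 13% in these data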
EDANS interfere = fluorescence interference counter-screen for KLK7 activators; shares compounds with KLK7 zymogen act; EDANS-DABCYL substrate fluorescence interference, no enzyme, 4 h; solvent 0%, active enzyme control 100%; activation, % at 7 µM; 3,200 tested, 80% active; AID 686952;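 active = activation above the all-compound mean plus 3 SD, ignoring values outside control-based bounds, cut at about 4.8% in these data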;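 note: value is the 4 h activation minus the activation read at time zero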
Active calls of the source: *; i = inactive; / = not tested or not shown.

SMILES | PLC-gamma1 inh | KLK7 zymogen act | ADAM17 inh | HGIII-sPLA2 inh | ADAM10 inh | PLCb3 inh | KLK7 act conf | EDANS interfere
CCOC(=O)C1CCN(C(=O)C(C)(C)NC(=O)Nc2ccc(C(F)(F)F)cc2Cl)CC1 | 3 | / | 2 | -2 | 7 | 4 | / | /
COc1ccccc1NS(=O)(=O)c1cccc(C(=O)N/N=C/c2cn(-c3ccccc3)nc2-c2ccccc2)c1 | -112 | 18* | 1 | -17 | -26 | -127 | -50 | -56
COc1ccc(-n2cc(-c3ccc(Cl)cc3)[nH]c2=S)cc1 | 5 | 0 | -2 | 0 | 10 | 0 | / | /
CCn1ccnc1CN1CCCC(C(=O)c2ccc3cc(OC)ccc3c2)C1 (stereo not given) | -226 | 36* | -145 | 1 | -376 | -330 | -3 | -6
C=CCN1C(=O)[C@@H](CC(=O)N2CCCCC2)[C@]2(C(=O)OC)CCCCC=C12 | 1 | 1 | 2 | 3 | -4 | -1 | / | /
Cc1ccc2nc(NCCO)nc(-c3ccccc3)c2c1 | i | 19* | -196 | -3 | i | i | 0 | -4
COCCCN1C(=O)[C@H](CC(=O)NCc2ccc(C)o2)[C@]2(C(=O)OC)CCCCC=C12 | -2 | 0 | -3 | 8 | -11 | -1 | / | /
C[C@H](O)[C@@H]1CN2CCc3ccc(-c4ccc5c(c4)OCO5)cc3[C@@H]2C[C@@H]1N(C)C(=O)Nc1ccccc1 | 0 | 1 | -3 | -7 | 0 | -1 | / | /
COc1cc(C(=O)Nc2cccc(-c3cn4cccnc4n3)c2)cc(OC)c1OC | i | 30* | i | 2 | i | i | -9 | -11
CN1/C(=N\O)c2cccc3cccc1c23 | -334 | 21* | -82 | 6 | -230 | -337 | 40* | 51*
Cc1ccccc1CN1CCCCC(NC(=O)c2cccc(F)c2)C1=O (stereo not given) | -2 | 0 | -2 | 4 | -2 | 0 | / | /
O=c1cc(C(F)F)oc2c1ccc1ccccc12 | -159 | 17* | -129 | 3 | -382 | -169 | 18* | 19*
N#Cc1c(C(F)(F)F)cc(=O)n2c1[nH]c1ccccc12 | i | 52* | i | -11 | i | i | 64* | 66*
CCCNC(=O)COC(=O)c1cc(-c2ccc(OC)cc2)nc2ccccc12 | i | 52* | -145 | -10 | -384 | i | -71 | -60
CC(=O)c1c(C)[nH]c(C(=O)Nc2ccccc2C)c1C | 2 | / | -6 | 8 | -2 | -2 | / | /
Cc1cc(=O)oc2c(CN3CCCCC3)c(O)c(Cl)cc12 | i | 61* | i | 6 | i | i | 61* | 60*
CCN(CC)c1ccc(/C=N/NC(=O)c2ccoc2C)c(O)c1 | -39 | -6 | -18 | 10 | -39 | -64 | / | /
COc1cccc(CNC(=S)Nc2ccc3c(c2)c(=O)n(C)n3Cc2csc(C)n2)c1 | -499 | 15* | i | 5 | i | i | -2 | 2
O=C(c1cnn2c(C(F)(F)F)cc(-c3ccco3)nc12)N1CCCCCC1 | -240 | 0 | -25 | 8 | -64 | -308 | / | /
Cc1cc(C)c2cc3c(ccn3C3OC[C@H](O)[C@H](O)[C@H]3O)cc2n1 (stereo not given in full) | i | 23* | -11 | -4 | -43 | i | 48* | 47*
O=C(Nc1ccc(OC(F)(F)F)cc1)Nc1c(-c2ccc(F)cc2)nc2ncccn12 | -25 | -3 | -6 | -2 | -16 | -31 | / | /
Cc1cccn2c(=O)c3cc(C(=O)NC(C)C)c(=N)n(Cc4ccncc4)c3nc12 | i | 116* | i | 10 | i | i | 32* | 37*
O=C(N/N=C/c1c[nH]c2ccccc12)c1[nH]c2ccc(Br)cc2c1-c1ccccc1 | -319 | 84* | -14 | 22* | -43 | -447 | -52 | -39
C=CC[n+]1c(-c2ccc(Cl)cc2Cl)csc1Nc1c(C)n(C)n(-c2ccccc2)c1=O | -2 | 1 | -1 | 6 | 2 | -3 | / | /
O=C(N[C@H](C(=O)N1CCC[C@H]1C(=O)NC1CCCC1)C1CCCCC1)C1CCCC1 | 3 | 0 | -2 | 1 | -6 | 4 | / | /
SMILES | PLC-gamma1 inh | KLK7 zymogen act | ADAM17 inh | HGIII-sPLA2 inh | ADAM10 inh | PLCb3 inh | KLK7 act conf | EDANS interfere
COCCCOc1cc(NCc2ccccc2)c2ncn(C(C)C)c2c1 | 5 | 1 | 5 | 10 | 4 | 7 | / | /
O=C(CSc1cccc[n+]1[O-])Nc1cccc(S(=O)(=O)NC2=NCCCCC2)c1 | 1 | -1 | -2 | 1 | 0 | -4 | / | /
CC(c1cc(F)ccc1O)c1c[nH]c2ccccc12 (stereo not given) | 1 | 0 | 1 | -66 | 2 | -3 | / | /
CCC1(C)Cc2ccccc2-c2nc(NCCCO)[nH]c(=O)c21 (stereo not given) | i | 33* | i | -17 | i | i | -56 | -58
COc1cc(/C=N/n2c(-c3cc(C)[nH]n3)n[nH]c2=S)ccc1O | 2 | 0 | -1 | 0 | -2 | -5 | / | /
Cc1ccc(-c2nc(=O)[nH]c3ccccc23)cc1 | -258 | 14* | -88 | -3 | -238 | -369 | 16* | 19*
O=C(NC1CCCCN(Cc2cccc(C(F)(F)F)c2)C1=O)c1ccc(Cl)cc1 (stereo not given) | -3 | 0 | 3 | 2 | 3 | 1 | / | /
COC(=O)C1CN(Cc2ccc(OC)cc2)CCS(=O)(=O)N1Cc1cn(Cc2ccccc2)nn1 (stereo not given) | -3 | 1 | -2 | -3 | -4 | 2 | / | /
Cc1c(CCC(=O)NCCCN2CCCC2=O)c(=O)oc2c(C)c(O)ccc12 | i | 79* | i | 6 | i | i | 63* | 77*
CCOc1nc(N=C(N)N)nc2c(C)cccc12 | -178 | 21* | -82 | 3 | -229 | -218 | 12 | 17*
CCOC(=O)c1cc2c(=O)n3cccc(C)c3nc2n(Cc2ccco2)c1=NC(=O)c1ccccc1 | i | 24* | i | 7 | i | i | 37* | 36*
Nc1nc(N)c2c(ccc3nccc32)[nH]1 | i | 195* | i | 2 | i | i | 76* | 81*
CCOC(=O)[C@]12CCCC=C1N(CCCOC)C(=O)[C@@H]2CC(=O)NCC1CCCCC1 | -2 | 0 | -4 | 2 | -10 | -3 | / | /
COc1ccc2ccccc2c1C1NC(=O)c2ccccc2N1 (stereo not given) | -307 | 16* | -210 | -10 | i | -409 | 13 | 6.6*

Source: PubChem (The Scripps Research Institute Molecular Screening Center)
